Laboratory results taken from PubChem BioAssay (NCATS).
Values without a mark were called inactive. The call rests on the fitted dose curve; in most records, active means well fitted curve in the direction sought with a large enough effect; inactive means no such curve, though single readings can be large or run the other way.

Target: Alpha-galactosidase (Coffea arabica) (UniProt Q42656)
Assay: Counterscreen for Glucocerebrosidase Inhibitors: qHTS Assay for Coffee Bean alpha-Galactosidase at pH 5.9 (AID 998);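 further: plate controls were uninhibited enzyme for no effect and no-enzyme basal signal for full effect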
Conditions: coffee bean alpha-galactosidase enzyme assay; series mostly up to 76.9 µM; activity, negative = inhibition: at the top concentration
How it was run: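 Compounds were titrated from 0.7 nM to 77 uM against green coffee bean alpha-galactosidase (2 nM) using 80 uM fluorogenic 4-methylumbelliferyl substrate. After 20 min at room temperature, reactions were stopped at pH 10 and read by fluorescence.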

Chain of Alpha-galactosidase (Coffea arabica) (Q42656 whole entry, looked up): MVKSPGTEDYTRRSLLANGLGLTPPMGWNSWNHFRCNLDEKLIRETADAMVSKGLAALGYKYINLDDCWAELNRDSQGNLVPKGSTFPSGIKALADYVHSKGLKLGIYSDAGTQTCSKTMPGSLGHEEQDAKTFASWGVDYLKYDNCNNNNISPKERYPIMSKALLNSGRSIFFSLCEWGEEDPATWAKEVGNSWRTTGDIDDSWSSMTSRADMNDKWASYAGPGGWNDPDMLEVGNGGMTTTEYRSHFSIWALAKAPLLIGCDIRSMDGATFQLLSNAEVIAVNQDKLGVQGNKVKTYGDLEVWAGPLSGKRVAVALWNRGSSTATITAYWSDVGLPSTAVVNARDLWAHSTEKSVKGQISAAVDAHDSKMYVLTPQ

| SMILES | activity, negative = inhibition [%] |
| --- | --- |
| COc1nc(C)nc(Cl)c1NC1=NCCN1 | 1.72 |
| C=Cc1c(C)c2cc3[nH]c(cc4nc(cc5nc(cc1[nH]2)C(C)=C5CCC(=O)O)C(CCC(=O)O)=C4C)c(C)c3C=C | 0.839 |
| Cc1cc(C(C)(C)C)c(O)c(C)c1CC1=NCCN1 | 0.333 |
| Cn1cnc2c1c(=O)[nH]c(=O)n2C | 0.336 |
| CN1CCC(=C2c3ccccc3CC(=O)c3sccc32)CC1 | -1.13 |
| O=C(O)CN(CCOCCOCCN(CC(=O)O)CC(=O)O)CC(=O)O | 0.419 |
| Cn1c(=O)c2c(ncn2C)n(C)c1=O | 5.54 |
| CCN(CC)CC(=O)Nc1c(C)cccc1C | 0.685 |
| C[C@]12CCC(=O)C=C1CC[C@@H]1[C@@H]2[C@@H](O)C[C@@]2(C)[C@H]1CC[C@]2(O)C(=O)CO | 1.34 |
| C[C@]12C=CC(=O)C=C1CC[C@H]1[C@@H]3C[C@@H](O)[C@](O)(C(=O)CO)[C@@]3(C)C[C@H](O)[C@@]12F | 0.346 |
| CN(C)CCCN1c2ccccc2Sc2ccccc21 | -0.54 |
| Cc1nc2sccn2c(=O)c1CCN1CCC(=C(c2ccc(F)cc2)c2ccc(F)cc2)CC1 | -12.4 |
| CCCCNc1c(C(=O)OCC)c(C)nc2c1cnn2CC | 5.07 |
| O=C(O)CCc1nc(-c2ccccc2)c(-c2ccccc2)o1 | 2.01 |
| Oc1ccc(O)cc1 | -3.48 |
| COc1ccccc1N1CCN(CCCNc2cc(=O)n(C)c(=O)n2C)CC1 | 1.57 |
| C[n+]1cc2c3c(ccc2c2ccc4cc5c(cc4c21)OCO5)OCO3 | -1.87 |
| Cc1ccc(C(=O)Nc2ccc(S(=O)(=O)O)c3cc(S(=O)(=O)O)cc(S(=O)(=O)O)c23)cc1NC(=O)c1cccc(NC(=O)Nc2cccc(C(=O)Nc3cc(C(=O)Nc4ccc(S(=O)(=O)O)c5cc(S(=O)(=O)O)cc(S(=O)(=O)O)c45)ccc3C)c2)c1 | 1.76 |
| OC(CN1CCC(Cc2ccc(F)cc2)CC1)c1ccc(Cl)cc1 (stereo not given) | -3.85 |
| COC(=O)[C@@H](N)Cc1ccc(O)c(O)c1 | 1.22 |
